Several values for one entry are separate records, joined by “and”; a condition that tells them apart may be missing. Identical values can stand only once. The panel holds about 79,000 compounds, 15% with a hit somewhere; the sample as a whole holds those more often. Unmarked numbers belong to inactive results. Activity calls are given as the source filed them. No stated cut-off is given here; in the data, active means growth inhibition above about 70%; inactive means the rest.
Experiments:
[1] = NCI Yeast Anticancer Drug Screen. Data for the rad50 strain (AID 155);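 further: 0% = growth of vehicle-only cultures of the same strain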; settings: S. cerevisiae rad50 strain growth inhibition, stronger effect = higher value; at 50.0 µM unless noted
Summary of the method: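 Compounds were tested on a yeast strain with an engineered DNA damage repair alteration; the reported value is growth inhibition normalised to vehicle treatment.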

[2] = NCI Yeast Anticancer Drug Screen. Data for the mec2-1 strain (AID 157); settings: S. cerevisiae mec2-1 strain, stronger effect = higher value; at 50.0 µM unless noted
Summary of the method: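 Each compound was tested on mec2-1 yeast, a strain altered in DNA damage repair or cell cycle control. Growth inhibition is reported relative to vehicle.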

[3] = NCI Yeast Anticancer Drug Screen. Data for the sgs1 mgt1 strain (AID 161);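 further: 0% = growth of cultures given vehicle only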; settings: S. cerevisiae sgs1 mgt1 strain, stronger effect = higher value; at 50.0 µM unless noted
Summary of the method: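 Inhibition of yeast growth, normalised to vehicle-treated controls, is reported for a strain bearing genetic alterations in DNA damage repair.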

[4] = NCI Yeast Anticancer Drug Screen. Data for the cln2 rad14 strain (AID 165);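 further: 0% = growth equal to vehicle treated cultures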; settings: S. cerevisiae cln2 rad14 strain, stronger effect = higher value; at 50.0 µM unless noted
Summary of the method: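 Test compounds were added to cln2 rad14 yeast cultures; inhibition of growth was then determined by comparison with vehicle treatment.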

[5] = NCI Yeast Anticancer Drug Screen. Data for the mlh1 rad18 strain (AID 175); settings: S. cerevisiae mlh1 rad18 strain growth inhibition, stronger effect = higher value; at 50.0 µM unless noted
Summary of the method: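 Inhibition values reflect reduced growth of mutant yeast versus vehicle-treated controls following compound exposure; the mutations affect DNA damage repair.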

[6] = NCI Yeast Anticancer Drug Screen. Data for the bub3 strain (AID 167); settings: S. cerevisiae bub3 mutant strain, stronger effect = higher value; at 50.0 µM unless noted
Summary of the method: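 Growth of a checkpoint-deficient yeast mutant is measured after compound exposure. Values represent inhibition relative to vehicle.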

Structure (SMILES)	growth inhibition [1]	growth inhibition [2]	growth inhibition [3]	growth inhibition [4]	growth inhibition [5]	growth inhibition [6]
C=C1CC2(OC1=O)c1ccccc1C=Cc1ccccc12	26.8%	13.4%	55.1%	48.8%	50.4%	
c1ccc2nc(CCC3CCCCN3)ccc2c1 (configuration not stated)	7.2%	7.5%	-9.7%	-14.2%	17.1%	
CC[N+](C)(CC)CCNC(=O)C(c1ccccc1)c1ccccc1	45.6%	-1.45%	21.1%	0.5%	16.2%	
O=c1[nH]cnc2nc(N3CCOCC3)sc12	-15.7%	-4.6%	-1.7%	-5.8%	-4.65%	
CCOc1ccc(N=Nc2c(O)n(-c3ccc(Cl)cc3)c(=S)n(-c3ccccc3)c2=O)cc1	-15.2%	2.5%	7.85%	-0.15%	26.4%	32.5%
CC(C)(C)SC(=S)SCC(=O)c1ccc(F)cc1	4.35%	-36.4%	8.65%	-10.4%	1.5%	
COc1cccc(C(c2ccccc2)C(CC(=O)O)CC(=O)O)c1 (configuration not stated)	8.8%	8.6%	-12.8%	4%	-16.5%	
CCCCCCCCN(CCCCCCCC)CC(O)c1cc(Cl)c(Cl)c(Cl)c1 (configuration not stated)	24.1%	12.3%	47.4%	53.9%	33%	18.6%
Cc1ccc(=O)[nH]n1	-3.25% and -31.6%	-21.7% and -16.3%	-9.8% and -17.8%	-8.35% and -28.9%	3.75% and -20%	
OCc1ccccc1Sc1ccccc1CO	15.8%	-8.6%	2.6%	11.8%	24%	
O=C(O)C1CC1c1ccc2c(c1)OCO2 (configuration not stated)	-11.8%	-10.4%	7.2%	-34%	1.35%	-33.9%
Cc1ccccc1C(=O)NCC(=O)O	10.8%	-28.1%	8.2%	3.65%	12.3%	
COc1ccc2nc3ccccc3c(NCCC[N+](C)(C)[O-])c2c1[N+](=O)[O-]	-6.4%	-16.4%	3.45%	-34.1%	-7.55%	-13.1%
CC(=O)CCC(C)C1CCC2C3CCC4CCCCC4(C)C3CCC12C (configuration not stated)	7.4%	-3.05%	-7.75%	13.8%	-1.8%	
Cc1ccc2nc(-c3ccc(F)cc3)cc(C(=O)O)c2c1	9.9%	2.05%	6.25%	17.9%	26.1%	
CC(=O)c1cccc(NC(=O)Oc2cc(=O)oc3ccccc23)c1	5.75%	19.3%	12.4%	-4.6%	29.5%	
O=[N+]([O-])c1ccc(/C=N/Nc2nnc3c4ccccc4c4ncccc4c3n2)o1	-20.8%	-14.6%	-23.6%	-29.8%	16.9%	
Clc1ccc(Oc2ncnc3nc[nH]c23)cc1	3.6%	5.75%	2.85%	-1.35%	23.5%	
CCCC(=O)OCC1OC(n2cc(F)c(=O)[nH]c2=O)CC1OC(=O)CCC (configuration not stated)	4.1%	7.9%	13.9%	-4.3%	10.2%	
CC1=NN(C(=O)Nc2ccc(Cl)cc2)C(=O)C2CCC(=O)N12 (configuration not stated)	2.6%	0.6%	1.1%	2.7%	27%	
C(=Nc1cccc2ccccc12)c1cccs1	-8.95%	-4.85%	2.6%	-19%	-19.8%	
C=C1C(=O)C23[C@H](O)C1CC[C@H]2[C@]12COC3(O)[C@@H](O)[C@@H]1C(C)(C)CC[C@@H]2O	3.65%	-20.6%		-0.6%	-46.1%	-0.5%
O=C(NC(CSC(c1ccccc1)(c1ccccc1)c1ccccc1)C(=O)O)OC(c1ccccc1)c1ccccc1 (configuration not stated)	91.5% (active)	95.6% (active)		89% (active)		89.5% (active)
OC1(C2NCCc3ccccc32)CCN(CCc2ccccc2)CC1 (configuration not stated)	21.8%	10.7%		20.2%	8.9%	2.95%

Structure (SMILES)	growth inhibition [1]	growth inhibition [2]	growth inhibition [3]	growth inhibition [4]	growth inhibition [5]	growth inhibition [6]
OC(c1ccccc1)c1ccc(C(O)c2ccccc2)cc1 (configuration not stated)	-14.2%	-19.1%		33.3%	-8.75%	5.5%
O=c1[nH]c2ccc(O)cc2o1	33.2%	17.8%		-10.1%	22.2%	12.9%
CCCCOC(c1ccccc1)c1ccccc1	-19.8%	-18.6%		-17.8%	1.95%	-4.25%
CC(=O)NC1C(OCc2ccccc2)OC(CO)C(O)C1OC(C)C(=O)N[C@@H](C)C(=O)N[C@H](CCC(=O)OCCNc1c2ccccc2nc2cccc([N+](=O)[O-])c12)C(N)=O (some centres not stated)	87.2% (active)	90.8% (active)		90.5% (active)	86.8% (active)	88.7% (active)
CC1(C)N=C(Oc2cc(Cl)cc(Cl)c2)NC(=S)N1	11.8%	-8.3%		21.2%	24%	7%
CCC(=O)c1cccc2cccc(C(c3ccccc3)c3ccccc3)c12	1.85%	14.4%		-7.05%	-19.6%	8.7%
COc1cccc2cc3c(cc12)C(=O)C(C)=C(C)C3=O	-1.65%	-3.6%		-9.25%	2.55%	6.8%
CCCCCCn1ncc2c(N)ncnc21	10.4%	6.85%		-4%		29.8%
O=C1NCC2(CCN(CCCC3(c4ccc(F)cc4)OCCO3)CC2)N1c1ccccc1	-14.1%	-0.05%		1.4%	1.55%	6.4%
COc1ccc(C(=O)CCC(=O)O)c(O)c1	-3.25%	1.35%		-11.1%	-11.3%	-4.15%
CS(=O)(=O)CS(C)(=O)=O	18.9%	6.15%		14.5%	27.9%	0.25%
CCOC(=O)O/C(C)=C\c1ccc(Cl)cc1	2.45%	-2.65%		-50.4%	7.05%	-34.9%
O=C(OCc1ccccc1CN1CCCCC1)c1cccc(Cl)c1	-2.85%	-7.7%		-10.3%	2.3%	7.35%
Cc1cc2nc3c4ccccc4scc-3c2cc1C	99% (active)	99.3% (active)		99% (active)	98% (active)	99.1% (active)
Cc1cc(C)c(CC(C)C)c(C)c1	1.85%	6.25%		31.4%	-2.45%	2.4%
CN(C)/C(N)=N\c1nc(O)cc(=O)[nH]1	6.7%	-19.6%		-0.6%	10.1%	10.7%
CC1C=NNC1=O (configuration not stated)	19.9%	-30.8%		3.4%	4.5%	-0.05%
CC1=CSC2=NCCCCN12	-9.5%	2.3%		8.55%	16.1%	18.2%
C1=C(Nc2ccccc2)C(=Nc2ccccc2)C=C(Nc2ccccc2)C1=Nc1ccccc1	-17.2%	-4.25%		7.1%	5.4%	1.65%
Cc1cc(=O)n2nc(CSc3nnc(N)s3)sc2n1	-0.7%	0.5%		5.55%	4.2%	10.5%
O=C(CC(=O)Nc1ccccc1Cl)NNC(c1cc(N=Nc2ccc(Br)cc2)ccc1O)P(O)O (configuration not stated)	1.8%	0.3%		13.4%	-2.35%	-8.25%
C[C@]12CCC(=O)C=C1CC[C@@H]1[C@@H]2C(=O)C[C@]2(C)/C(=C\C(=O)O)CC[C@@H]12	-1%	-19.1%		-48.1%	2.55%	-4.5%
C[C@]12C=CC(=O)C=C1CC[C@@H]1[C@@H]2C(=O)C[C@@]2(C)[C@H]1CC[C@]2(O)C(=O)COC(=O)CSc1c2ccccc2nc2ccccc12	35.6%	5.8%		24.8%	19.3%	-9.4%
